Among the data in PubChem BioAssay (NCI) are growth values, retold here.

The panel holds about 83,000 compounds, 20% with a hit somewhere; the sample as a whole holds those more often.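 Growth was measured after 48 h exposure to one concentration of compound in 96-well plates. Values under 10 count as active.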 A number with no mark means an inactive call. The source made the active and inactive calls.

Test systems include DU-145 prostate; K-562 leukemia; MALME-3M melanoma; MDA-MB-231 breast; RXF 393 renal; SF-268 CNS; SF-295 CNS; SF-539 CNS; UACC-257 melanoma; M14 melanoma; HCT-15 colon; HT29 colon; SNB-75 CNS; U251 CNS; PC-3 prostate; SK-MEL-5 melanoma; UACC-62 melanoma; LOX IMVI melanoma; SK-MEL-28 melanoma; SNB-19 CNS.
What all share (experiment): NCI-60 one-dose screen, 48 h (100 = growth as untreated, 0 = no growth, -100 = all killed)
Holding throughout (conditions): 10 µM unless noted

In the case of `Cc1ccc2c(c1)O/C(=C\c1cccc(OCC(=O)c3ccccc3)c1)C2=O`, the growth was 103% in the experiment with DU-145 prostate; 93.4% in the experiment with K-562 leukemia; 94.7% with MALME-3M melanoma; 79% in the experiment with MDA-MB-231 breast; 80% in the experiment with RXF 393 renal; 103% in the experiment on SF-268 CNS. Besides, the growth was 89.4% with SF-295 CNS; 105% with SF-539 CNS; 93.6% in the experiment with UACC-257 melanoma; 98.9% in the experiment with M14 melanoma; 69.8% with HCT-15 colon; 118% in the experiment with HT29 colon. In addition, the growth with SNB-75 CNS is 93.4%; with U251 CNS, 96.5%; in the experiment with PC-3 prostate, 358%; with SK-MEL-5 melanoma, 87.3%; in the experiment on UACC-62 melanoma it was 66.1%; in the experiment on LOX IMVI melanoma, 101%. Further, in the experiment on SK-MEL-28 melanoma, the growth is 110%.

On to `CCN(CC)CCCNc1cc(OC)cc2nc3cc(Cl)ccc3nc12`, for which the growth in the experiment with DU-145 prostate is 0.94% (active); in the experiment on K-562 leukemia, -56.5% (active); in the experiment with MALME-3M melanoma it was -84.7% (active); in the experiment with MDA-MB-231 breast, -25.9% (active); in the experiment on RXF 393 renal, -10.9% (active); in the experiment with SF-268 CNS, -35.5% (active). In addition, the growth in the experiment on SF-295 CNS is 18.1%; in the experiment with SF-539 CNS it was -77.6% (active); with UACC-257 melanoma, -79.7% (active); with M14 melanoma, -94.2% (active); in the experiment with HCT-15 colon it was -11.9% (active); in the experiment on HT29 colon, -9.49% (active). Further, the growth in the experiment with SNB-75 CNS was -2.74% (active); in the experiment with PC-3 prostate it was 2.49% (active); with SK-MEL-5 melanoma it was -99.5% (active); with UACC-62 melanoma, -80.6% (active); in the experiment on LOX IMVI melanoma, -58.7% (active); in the experiment with SK-MEL-28 melanoma, -79.1% (active).

Regarding `O=C1/C(=C/c2ccc(F)cc2)CN(C(=O)CCN2CCC(=NO)CC2)C/C1=C\c1ccc(F)cc1`, the growth was -28% (active) with DU-145 prostate; 5.22% (active) in the experiment with K-562 leukemia; -22.4% (active) in the experiment with MALME-3M melanoma; -55.6% (active) with MDA-MB-231 breast; -81% (active) with RXF 393 renal; -23% (active) in the experiment with SF-268 CNS. In addition, the growth in the experiment with SF-295 CNS is -28.9% (active); in the experiment on SF-539 CNS it was -63% (active); with UACC-257 melanoma it was -19.1% (active); with M14 melanoma, -10.6% (active); in the experiment with HCT-15 colon, -58% (active); in the experiment on HT29 colon, -76.2% (active). Moreover, the growth with SNB-19 CNS was -37.9% (active); in the experiment on U251 CNS, -65.1% (active); in the experiment on PC-3 prostate it was -23.9% (active); in the experiment on SK-MEL-5 melanoma, -89.6% (active); with UACC-62 melanoma, -67.2% (active); in the experiment on LOX IMVI melanoma it was -89.6% (active). For the same compound, in the experiment with SK-MEL-28 melanoma, the growth was -59.1% (active).

For `COc1ccc(C2c3ccc4ccccc4c3Oc3ncnc(N)c32)cc1` (stereo unspecified), the growth in the experiment on DU-145 prostate is 102%; with K-562 leukemia it was 41.2%; in the experiment on MALME-3M melanoma, 93.1%; with MDA-MB-231 breast, 64.8%; in the experiment with RXF 393 renal it was 85.5%; in the experiment on SF-268 CNS, 86.2%. Besides, the growth was 87% in the experiment with SF-295 CNS; 88.2% in the experiment with SF-539 CNS; 98.5% with UACC-257 melanoma; 83% in the experiment with M14 melanoma; 88.5% in the experiment with HCT-15 colon; 104% in the experiment with HT29 colon. Moreover, the growth in the experiment with SNB-19 CNS is 91.2%; in the experiment with U251 CNS, 92.8%; with PC-3 prostate it was 71.9%; with SK-MEL-5 melanoma it was 85.5%; with UACC-62 melanoma, 66.9%; in the experiment on LOX IMVI melanoma, 76.5%. For the same compound, the growth in the experiment with SK-MEL-28 melanoma was 91.9%.

For `NS(=O)(=O)c1ccc(Nc2nc3n[nH]c(Nc4ccccc4)c3c(=O)[nH]2)cc1`, the growth in the experiment on DU-145 prostate is 102%; in the experiment with K-562 leukemia, 96%; in the experiment on MALME-3M melanoma it was 103%; in the experiment with MDA-MB-231 breast, 97.7%; in the experiment with RXF 393 renal, 115%; in the experiment on SF-268 CNS, 97%. Besides, the growth in the experiment on SF-295 CNS was 102%; in the experiment on SF-539 CNS it was 97.1%; with UACC-257 melanoma, 97%; in the experiment with M14 melanoma, 94.2%; with HCT-15 colon it was 108%; in the experiment with HT29 colon, 101%. The growth was 70.8% in the experiment on SNB-75 CNS; 101% in the experiment with U251 CNS; 92.1% in the experiment on PC-3 prostate; 99% with SK-MEL-5 melanoma; 105% in the experiment with UACC-62 melanoma; 101% with LOX IMVI melanoma. Also, in the experiment on SK-MEL-28 melanoma, the growth was 111%.

`C=CC[N+]1(CCO)CCN=C1CCCCCCCCCCCCC` (stereo unspecified): the growth is -90.4% (active) in the experiment on DU-145 prostate; -53.9% (active) in the experiment on K-562 leukemia; -61.9% (active) with MALME-3M melanoma; -70.1% (active) in the experiment on MDA-MB-231 breast; -55.3% (active) in the experiment on RXF 393 renal; -60.6% (active) with SF-268 CNS. The growth is 47.5% in the experiment with SF-295 CNS; -96.6% (active) in the experiment with SF-539 CNS; -80.3% (active) in the experiment on UACC-257 melanoma; -86.2% (active) with M14 melanoma; -74.5% (active) in the experiment on HCT-15 colon; -92.2% (active) in the experiment with HT29 colon. In addition, the growth was -78.3% (active) in the experiment with SNB-75 CNS; -87.8% (active) with U251 CNS; -29.9% (active) in the experiment on PC-3 prostate; -95% (active) with SK-MEL-5 melanoma; -96.5% (active) with UACC-62 melanoma; -87.9% (active) with LOX IMVI melanoma. In addition, the growth with SK-MEL-28 melanoma is -69.5% (active).

As for `CSc1[nH]c2ncnc(N)c2c1C#N`, the growth is 101% in the experiment on DU-145 prostate; 84.6% in the experiment on K-562 leukemia; 107% in the experiment with MALME-3M melanoma; 98.8% in the experiment with MDA-MB-231 breast; 151% in the experiment with RXF 393 renal; 113% in the experiment on SF-268 CNS. Besides, the growth is 105% in the experiment on SF-295 CNS; 96.3% in the experiment on SF-539 CNS; 124% in the experiment with UACC-257 melanoma; 95.1% in the experiment with M14 melanoma; 99% with HCT-15 colon; 97.9% in the experiment with HT29 colon. Further, the growth in the experiment on SNB-75 CNS was 82.5%; in the experiment on PC-3 prostate it was 110%; in the experiment on SK-MEL-5 melanoma it was 99.9%; in the experiment on UACC-62 melanoma, 85.9%; in the experiment with LOX IMVI melanoma it was 109%; with SK-MEL-28 melanoma it was 120%.

In the case of `COc1nc2c(cc1S(=O)(=O)c1ccccc1)CCc1c-2cnn1Cc1ccccc1`, the growth in the experiment with DU-145 prostate was 83.5%; in the experiment on K-562 leukemia, 38%; in the experiment on MALME-3M melanoma, 91.3%; with MDA-MB-231 breast, 59.1%; in the experiment with RXF 393 renal, 38.8%; in the experiment with SF-268 CNS, 82.2%. The growth was 42% with SF-295 CNS; 73.7% with SF-539 CNS; 48.3% with UACC-257 melanoma; 75.9% with M14 melanoma; 43.1% with HCT-15 colon; 13.9% in the experiment on HT29 colon. The growth in the experiment with SNB-75 CNS is 72.1%; in the experiment on U251 CNS, 48.1%; in the experiment with PC-3 prostate it was 38.3%; with SK-MEL-5 melanoma, 34.7%; with UACC-62 melanoma, 52%; with LOX IMVI melanoma, 65.9%. Moreover, the growth with SK-MEL-28 melanoma was 92.3%.

`CCN(CC)CCCC(C)NCCCNc1cccc2cccnc12` (stereo unspecified): the growth was 106% in the experiment with DU-145 prostate; 97.5% with K-562 leukemia; 88.1% in the experiment on MALME-3M melanoma; 81.4% in the experiment with MDA-MB-231 breast; 104% in the experiment with RXF 393 renal; 86.6% in the experiment on SF-268 CNS. Further, the growth with SF-295 CNS was 98%; with SF-539 CNS, 100%; with UACC-257 melanoma, 104%; in the experiment on M14 melanoma, 104%; in the experiment with HCT-15 colon, 104%; in the experiment with HT29 colon, 92%. Further, the growth in the experiment with SNB-75 CNS is 89.9%; with U251 CNS, 91.4%; in the experiment with PC-3 prostate, 87.3%; in the experiment with SK-MEL-5 melanoma, 98.5%; in the experiment with UACC-62 melanoma, 90.4%; in the experiment with LOX IMVI melanoma, 85.3%. The growth in the experiment on SK-MEL-28 melanoma was 123%.

On to `CCCCCCCCCCNC(=O)CCl`, for which the growth in the experiment with DU-145 prostate was 91.1%; with K-562 leukemia, 85.3%; in the experiment with MALME-3M melanoma it was 87.9%; in the experiment with MDA-MB-231 breast it was 90.4%; in the experiment on RXF 393 renal it was 75.3%; with SF-268 CNS, 82.2%. For the same compound, the growth in the experiment on SF-295 CNS is 102%; in the experiment with SF-539 CNS it was 84.1%; with UACC-257 melanoma it was 84.3%; in the experiment on M14 melanoma, 83.9%; with HCT-15 colon it was 72.4%; in the experiment on HT29 colon, 84.2%. The growth in the experiment with SNB-75 CNS is 45.5%; with U251 CNS, 69.8%; in the experiment on PC-3 prostate it was 66.1%; in the experiment on SK-MEL-5 melanoma it was 72.9%; with UACC-62 melanoma, 73.8%; in the experiment with LOX IMVI melanoma, 50.9%. For the same compound, the growth in the experiment with SK-MEL-28 melanoma was 105%.

Consider `CC[C@H](CO)Nc1nc(NCc2ccccc2)n2ncc(C(C)C)c2n1`, for which the growth with DU-145 prostate was 7.53% (active); in the experiment on K-562 leukemia, 2.92% (active); in the experiment with MALME-3M melanoma, -17% (active); in the experiment on MDA-MB-231 breast, 8.97% (active); in the experiment on RXF 393 renal it was -13.9% (active); in the experiment on SF-268 CNS, 5.86% (active). Further, the growth with SF-295 CNS was 0.519% (active); in the experiment with SF-539 CNS it was -46% (active); with UACC-257 melanoma, 24.2%; in the experiment with M14 melanoma, 8.94% (active); with HCT-15 colon, 2.45% (active); in the experiment on HT29 colon, 3.07% (active). In addition, the growth with SNB-75 CNS was -73.4% (active); in the experiment with U251 CNS it was 5.23% (active); in the experiment with SK-MEL-5 melanoma, -17.6% (active); in the experiment on UACC-62 melanoma, -41.8% (active); in the experiment on LOX IMVI melanoma it was 4.45% (active); in the experiment on SK-MEL-28 melanoma, -16.9% (active).
